An excerpt weighted towards active compounds, which were near 12% of everything screened.
USP28 block = blocks human USP28 ubiquitin-rhodamine cleavage; Q96RU2; purified USP28, Ub-rhodamine cleavage fluorescence, 30 min; inhibition, % at 25 µM; 47,000 compounds, 3% hits; AID 1645857
USP30 inh = human USP30 deubiquitinase inhibition | Q70CQ3 | purified USP30, Ub-rhodamine cleavage fluorescence | 47,000 compounds, 5.3% hits | inhibition, % at 25 µM | AID 1645860
OTUD3 inh = inhibitors of human OTUD3 deubiquitinase. Q5T2D3. purified OTUD3, Ub-rhodamine fluorescence, 2 h. inhibition, % at 25 µM. 47,000 compounds, 0.7% hits. AID 1645858
Target sequence (Q5T2D3 whole entry, looked up): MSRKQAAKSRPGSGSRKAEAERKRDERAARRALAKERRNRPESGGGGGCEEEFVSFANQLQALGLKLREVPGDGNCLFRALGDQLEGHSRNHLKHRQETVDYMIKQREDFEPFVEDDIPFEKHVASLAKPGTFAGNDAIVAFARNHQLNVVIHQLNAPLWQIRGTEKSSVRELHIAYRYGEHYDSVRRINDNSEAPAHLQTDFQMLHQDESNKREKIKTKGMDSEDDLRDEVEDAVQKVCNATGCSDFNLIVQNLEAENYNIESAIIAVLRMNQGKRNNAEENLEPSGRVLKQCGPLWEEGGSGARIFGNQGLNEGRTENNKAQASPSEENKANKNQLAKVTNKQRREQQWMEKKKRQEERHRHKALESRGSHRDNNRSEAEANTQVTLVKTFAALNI
USP17 inh = inhibitors of human USP17 deubiquitinase | purified USP17, Ub-rhodamine cleavage fluorescence, 3 h | 47,000 compounds, 6.5% hits | inhibition, % at 50 µM
* marks the source's active call; other numbers are inactive results; . = no result given. Rule as the data show it: active = inhibition above about 30%; inactive = the rest.

SMILES | USP28 block | USP30 inh | OTUD3 inh | USP17 inh
Cc1ccc(NC(=O)Cn2c(Nc3cccc(C)c3)nc(C)cc2=O)cc1 | 16.4 | 57.9* | 18.2 | 35.8*
Nc1cc(C2CCN(C(=O)NCc3ccc(F)cc3)CC2)no1 | 5.9 | 11.5 | -2.4 | 0.1
CCN(CC)CCCNC(=O)/C(=C\c1ccc(OC)c(OC)c1)n1ccccc1=O | 1.4 | 0.7 | 4.0 | 7.8
Cc1nnc(Nc2cccc(C3CCCN(S(C)(=O)=O)C3)n2)s1 (stereo unspecified) | 0.4 | -1.7 | 0.2 | 12.8
CCC(C(=O)N1CCn2c(C)nnc2C1)c1ccccc1 (stereo unspecified) | -4.5 | -6.3 | -4.6 | -13.1
O=C(Oc1ccc(-c2nccc(-c3cccs3)n2)cc1)c1ccco1 | 21.1 | 24.8 | 23.8 | 48.5*
Cc1ccc(CN2CCCn3nc(C(=O)NCc4ccc(F)cc4)cc3C2=O)cc1 | 13.5 | 55.5* | 7.7 | 37.8*
CC(=O)C(Sc1nnc(-c2c[nH]c3ccccc23)n1-c1ccc(F)cc1)C(=O)N(C)C (stereo unspecified) | 0.0 | 13.2 | 0.3 | -1.0
CC(OC(=O)c1ccc(Cl)cc1)C(=O)NCC1CCCCC1 (stereo unspecified) | 15.0 | 31.0* | 10.3 | 25.8
CCOc1ccc(NC(=O)CCn2c(-c3ccc(OC)cc3)cc(C(C)=O)c2C)cc1 | 20.4 | 80.1* | 13.2 | 70.3*
O=[N+]([O-])c1cccc(-c2nnc(-c3ccccn3)o2)c1 | -5.8 | 2.2 | 0.0 | -9.1
COc1cc(NC(=O)c2ccc(SCCN3CCOCC3)nc2)cc(OC)c1OC | -1.5 | -29.7 | -4.2 | -19.2
CCOc1ccc(NC(=O)Cn2c(=O)n(CCCCCC(=O)NCc3ccc(F)cc3)c(=O)c3sccc32)cc1 | 21.4 | 48.6* | 31.9* | 42.9*
CN(C)Cc1ccc(C(=O)Nc2ccc(-c3nccs3)cc2)cc1 | 88.5* | 0.1 | -7.4 | -22.2
O=C(Cc1nnc(-c2cnccn2)o1)Nc1ccc(Cl)cc1 | 22.6 | 37.6* | 18.1 | 9.8
COc1cccc(NC(=O)Cn2cc(C(=O)C3CC3)c3ccccc32)c1 | 11.6 | 69.2* | 9.3 | 53.1*
O=c1c2cnc(N3CCCCC3)nc2ccn1CCc1ccccc1 | 18.4 | 28.0 | 21.6 | 85.1*
Cc1ccc(NC(=O)c2ccc3c(=O)n4c(nc3c2)CCCCC4)cc1S(=O)(=O)N1CCOCC1 | . | . | 3.7 | 36.1*
Fc1ccc(Nc2nc(Nc3cccc(F)c3)nc3nccnc23)cc1 | -172.8 | 61.2* | 1.1 | 6.6
CC(C)CC(=O)N1CC(C(=O)Nc2ccc(F)cc2)C2(CCOCC2)C1 (stereo unspecified) | 6.1 | 14.8 | 15.9 | 45.6*
CC(=O)c1cccc(NC(=O)Nc2ccc(CCc3nc4ccccc4n3C)cc2)c1 | 20.5 | 19.3 | 11.4 | 32.7*
CC(C)c1ccc(C2c3nc[nH]c3CCN2Cc2ccc(C#N)cc2)cc1 (stereo unspecified) | 11.3 | -25.6 | -0.3 | -5.0
Cc1cccc(C(=O)Nc2c(C)nn(Cc3cccc4ccccc34)c2C)c1 | 30.9* | 19.0 | 13.7 | 24.4
O=C(CSc1cn(Cc2ccccc2Cl)c2ccccc12)N1CCOCC1 | 18.1 | 37.0* | 1.3 | 14.2
NS(=O)(=O)c1ccc(NC(=O)Cn2cnc3cc([N+](=O)[O-])ccc3c2=O)cc1 | 41.1* | 19.9 | 17.8 | 59.0*
SMILES | USP28 block | USP30 inh | OTUD3 inh | USP17 inh
CN(Cc1ccccc1)S(=O)(=O)c1ccc(N2CCCCS2(=O)=O)cc1 | . | . | 1.7 | 37.0*
O=C(NCc1cccc(Cl)c1)c1cnn(-c2ccc([N+](=O)[O-])cc2)c1C1CCNCC1 | 17.3 | 28.2 | 9.4 | -30.5
Fc1cccc(Cn2cc(-c3noc(-c4cccnc4)n3)nn2)c1 | -3.2 | -5.3 | -2.0 | 62.9*
CCOc1ccc(-c2nc3c(cnn3-c3ccccc3)c(=O)[nH]2)cc1 | -8.8 | -1.9 | 1.3 | 37.2*
O=C(NCc1ccco1)c1cc(-c2ccncc2)n(-c2ccc(F)cc2)n1 | 5.4 | 10.5 | 1.3 | -4.3
COc1cccc(N2CCN(S(=O)(=O)c3c(C)nc4sc(C)nn34)CC2)c1 | -12.5 | -40.8 | -0.2 | -10.8
CC(=O)Nc1cccc(NC(=O)CSc2ccc(-c3ccc4c(c3)OCO4)nn2)c1 | 3.5 | 32.7* | 9.5 | 29.6
Cc1cccc(NC(=O)N2CCC3(CC2)N=C(c2ccccc2)C(=O)N3)c1 | -6.0 | -0.4 | -3.1 | 0.0
Cc1cc(-c2cnc(NCc3cccc(F)c3)nc2[C@@H]2CCCO2)on1 | 35.1* | 21.2 | 10.2 | 17.8
Cc1cccc(NC(=O)CNc2cc(C)nc3nc(-c4cccnc4)nn23)c1 | -19.7 | -26.6 | -18.4 | -74.2
Cc1ccc2c(NCc3ccc4c(c3)OCO4)c(-c3nc(C)no3)cnc2n1 | 42.9* | -78.1 | 6.7 | 35.6*

Bioassay records (PubChem BioAssay)
